This note sets out measurements from PubChem BioAssay (Tox21).

The structures appear in SMILES notation. Records with an inconclusive call do not appear. Entries that show only a call come without a potency. The source holds several records for some structures; these can differ, active in one and inactive in another. Calls of active or inactive are those of the source. Calls follow the shape of the full dose curve.

The target in one experiment is Acetylcholinesterase (Homo sapiens) (UniProt P22303). The experiment in a line: Acetylcholinesterase (AChE) small molecule antagonists: fluorescence cell-based qHTS assay (AID 1347398). Also: nearly all actives have a fitted effect of over 50% in size. Also: potency is read from the fitted curve at half-maximal effect. The conditions noted are these: SH-SY5Y cells; Potency: AChE activity; outcome: AChE activity; series mostly up to 115 µM. Put shortly: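 Cells (SH-SY5Y) attached overnight, were dosed with compound or DMSO vehicle for 30 min at 37 C, and then incubated 40 min at room temperature with acetylthiocholine and Thiolite Green; green fluorescence indexed AChE activity.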
Sequence of Acetylcholinesterase (Homo sapiens) (P22303 whole entry, looked up): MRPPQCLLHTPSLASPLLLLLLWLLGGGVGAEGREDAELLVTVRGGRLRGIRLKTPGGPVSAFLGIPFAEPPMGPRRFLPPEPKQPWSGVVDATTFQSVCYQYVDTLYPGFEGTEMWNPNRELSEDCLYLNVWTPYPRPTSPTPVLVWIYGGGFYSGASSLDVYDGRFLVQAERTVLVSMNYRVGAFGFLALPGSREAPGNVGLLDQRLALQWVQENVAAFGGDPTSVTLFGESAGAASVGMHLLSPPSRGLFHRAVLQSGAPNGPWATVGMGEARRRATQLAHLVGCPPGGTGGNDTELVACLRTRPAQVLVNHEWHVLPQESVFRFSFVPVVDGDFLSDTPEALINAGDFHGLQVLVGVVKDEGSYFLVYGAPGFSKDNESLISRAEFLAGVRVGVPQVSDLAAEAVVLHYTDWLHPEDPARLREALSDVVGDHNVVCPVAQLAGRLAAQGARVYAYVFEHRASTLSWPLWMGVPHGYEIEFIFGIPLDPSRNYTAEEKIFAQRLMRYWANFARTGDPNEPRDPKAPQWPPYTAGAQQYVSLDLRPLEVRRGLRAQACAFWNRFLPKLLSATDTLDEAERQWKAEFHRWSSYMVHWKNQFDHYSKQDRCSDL
For the compound `OC[C@H]1O[C@@H](n2cnc3c(=S)nc[nH]c32)[C@H](O)[C@@H]1O`, the Potency entry is “inactive”. On the same count and under the same terms, the same measure for `CNc1c2c(nn1C)CCCC2`: “inactive”; for `Cc1cc(O)cc(C)c1Cl`: “inactive”. With `CCNc1ccccc1`, the Potency result was “inactive”.

Take `O=C1c2ccccc2C(=O)N1SC1CCCCC1`: the Potency is 22.4 µM (active) and inactive. Still for that read-out and setting: the same measure for `CN1CCc2cccc3c2[C@H]1Cc1ccc(O)c(O)c1-3`: 64 µM (active).

The target is the same in a further experiment. Briefly: Acetylcholinesterase (AChE) small molecule antagonists: enzyme-based qHTS assay with human liver microsomes (AID 1347399). Also: nearly all actives have a fitted effect of over 60% in size. The conditions noted are these: Potency: qHTS inhibition; outcome: qHTS inhibition; series mostly up to 115 µM. Put shortly: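 Recombinant human AChE (50 mU/mL in the enzyme mix) and human liver microsomes (0.25 mg/mL final) were preincubated with compound and NADPH (0.25 mg/mL final) for 30 min at 37 C. Acetylthiocholine/DTNB was then added; thiocholine was read colorimetrically after 10 min at room temperature.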
In the case of `CC(C)(C)C(=O)C(=O)O`, the Potency entry is “inactive”. The same measure, in the same setting: the same measure for `CC1=NN(c2cc(S(=O)(=O)O)ccc2Cl)C(=O)C1N=Nc1ccccc1` (stereo unspecified): “inactive”; for `C[C@]12CC[C@@H]3c4ccc(O)cc4C[C@@H](CCCCCCCCCS(=O)CCCC(F)(F)C(F)(F)F)[C@H]3[C@@H]1CC[C@@H]2O` (stereo partly specified): “inactive”.

Consider `CC(=O)OCC(COC(C)=O)OC(C)=O`, for which the Potency result was “inactive”. Still for that read-out and setting: the same measure for `OC[C@H]1O[C@@H](n2cnc3c(=S)nc[nH]c32)[C@H](O)[C@@H]1O`: “inactive”.

In the case of `CNc1c2c(nn1C)CCCC2`, the Potency entry was “inactive”. Consider `CCCCCCC(C)O` (stereo unspecified), for which the Potency result was “inactive”.

For `Cc1ccc(S(=O)(=O)NC(=O)NC2CCCCC2)cc1`, the Potency entry is “inactive”. On the same count and under the same terms, the same measure for `Cc1cc(O)cc(C)c1Cl`: “inactive”. On to `O=C(O)Cc1cccc(-c2cc(CCCCCCc3ccc(O[C@H]4O[C@H](CO)[C@@H](O)[C@H](O)[C@@H]4O)c(-c4cccc(CC(=O)O)c4)c3)ccc2O[C@H]2O[C@H](CO)[C@@H](O)[C@H](O)[C@@H]2O)c1`, for which the activity change, negative = inhibition is -1.17% [at 0.435 µM] (inactive).

`O=C(O)CCCCC1CCSS1` (stereo unspecified): the Potency entry was “inactive”. Same read-out and setting: the same measure for `CN(C)c1ccc(C(=N)c2ccc(N(C)C)cc2)cc1`: “inactive”; for `CCC(C)(C)C`: “inactive”; for `CCCC/C=C\CCCCCCCCCC=O`: “inactive”.

Take `O=C(OCCOCCO)c1ccccc1Nc1cccc(C(F)(F)F)c1`: the Potency entry was “inactive”. On the same count and under the same terms, the same measure for `CCc1ccc(C(c2ccc(CC)cc2)C(Cl)Cl)cc1`: “inactive”; for `Cc1ccccc1Br`: “inactive”; for `CN1Cc2cc(C(=O)N3CCC(C4CCNCC4)CC3)ccc2N[C@@H](CC(=O)O)C1=O`: “inactive”. On to `CNC(=O)c1ccccc1`, for which the Potency entry was “inactive”. The same measure, in the same setting: the same measure for `CC(C)NC(=O)c1ccccc1N`: “inactive”; for `CCCCC/C=C\C/C=C\CCCCCCCC(=O)O`: “inactive”.

In the case of `CC(=O)CC(=O)Nc1ccccc1C`, the Potency result is “inactive”.

As to `CCNc1ccccc1`, the Potency result is “inactive”. For the compound `O=c1oc2c(O)c(O)cc3c(=O)oc4c(O)c(O)cc1c4c23`, the activity change, negative = inhibition is -1.34% [at 23.6 µM] (inactive). As to `CCO/C([O-])=N/c1c[n+](N2CCOCC2)no1`, the Potency entry was “inactive”.

Consider `Cc1ccc(N=Nc2c(O)c(C(=O)O)cc3ccccc23)c(S(=O)(=O)O)c1`, for which the Potency entry is “inactive”. `C=CCOCC(CO)(COCC=C)COCC=C`: the Potency entry is “inactive”. Same read-out and setting: the same measure for `OCc1ccccc1O`: “inactive”. As to `O=C(OCCOCCOC(=O)c1ccccc1)c1ccccc1`, the Potency entry is “inactive”. The same measure, in the same setting: the same measure for `CCCCCCCCOS(=O)(=O)O`: “inactive”.

Consider `CCOC(=O)CCCCCCCCC(=O)OCC`, for which the Potency entry was “inactive”. The same measure, in the same setting: the same measure for `CCOCC(O)COc1ccc(NC(=O)CC[S+](C)C)cc1` (stereo unspecified): “inactive”; for `O=C1c2ccccc2C(=O)N1SC1CCCCC1`: “inactive”.

Turning to `CN1CCc2cccc3c2[C@H]1Cc1ccc(O)c(O)c1-3`, the Potency result was “inactive”.

In the case of `CCC(C(=O)NC(N)=O)c1ccccc1` (stereo unspecified), the Potency result was “inactive”. Same read-out and setting: the same measure for `CC(C)(O)CCc1ccccc1`: “inactive”; for `CCCCCCC/C=C/C=O`: “inactive”. The same measure, in the same setting: the same measure for `C=C(C)C1CC=C(C)CC1` (stereo unspecified): “inactive”; for `CCCCC(CC)COC(=O)c1ccccc1` (stereo unspecified): “inactive”; for `O=C(O)[C@@H](O)[C@H](O)[C@H](O)[C@@H](O)C(=O)O`: “inactive”.
